Pf growth 96h: P. falciparum growth inhibition at 96 hour, primary screen for plastid delayed-death inhibitors. P. falciparum luciferase reporter growth, 96 h. Potency, µM (doses to about 28.7 µM), for the others: at the top dose activity change, negative = inhibition, usual class: inhibitors. 320,000 compounds, 6.9% hits. AID 504834
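P. falciparum expressing integrated firefly luciferase, in erythrocytes at 2% hematocrit, 0.05% parasitemia, incubated with compounds 96 h at 37 C, 5% CO2. Growth inhibition read as loss of luminescence; two-generation exposure targets delayed-death apicoplast inhibitors.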
Pf growth 48h: P. falciparum growth inhibition at 48 hours (one generation); Potency, µM (titrated, usually from 28.7 µM), inactives show at the highest dose activity change, negative = inhibition, usual class: inhibitors; P. falciparum luciferase growth in erythrocytes, 48 h; 310,000 compounds, 5.9% hits
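Cell-based growth assay: transgenic P. falciparum expressing firefly luciferase, cultured in red cells within RPMI 1640 containing 0.5% w/v Albumax, 24 mM bicarbonate and gentamycin. A drop in luciferase activity indicates inhibition.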
AMA1 RON2 block: AMA1-RON2 (P. falciparum) interaction inhibition; AlphaScreen AMA1-biotinylated RON2 peptide binding; Potency, µM (titrated, usually from 58.2 µM), for inactives: at the top dose activity change, negative = inhibition, actives largely listed as inhibitors; 360,000 compounds, 0.2% hits;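 also: 0% = vehicle wells and -100% = peptide control; nearly all actives have a fitted effect of over 45% in size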
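AMA1 (3D7) with his tag at 25 nM final met compounds first, then biotinylated RON2 peptide at 25 nM; detection used donor plus acceptor beads, 10 µg/mL apiece, read by AlphaScreen after 30 min at room temperature.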
AmpC no deterg: inhibitors of E. coli AmpC beta-lactamase without detergent. AID 485341. 330,000 compounds, 0.52% hits. Potency, µM (highest dose often 57.1 µM), for the others: top-dose activity change, negative = inhibition, hits mostly inhibitors. AmpC nitrocefin hydrolysis, absorbance 480 nm, 0.0001% Triton. P00811;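 also: plate controls were no compound for no effect and no enzyme for full effect; nearly all actives have a fitted effect of over 20% in size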
Target sequence (P00811 whole entry, looked up): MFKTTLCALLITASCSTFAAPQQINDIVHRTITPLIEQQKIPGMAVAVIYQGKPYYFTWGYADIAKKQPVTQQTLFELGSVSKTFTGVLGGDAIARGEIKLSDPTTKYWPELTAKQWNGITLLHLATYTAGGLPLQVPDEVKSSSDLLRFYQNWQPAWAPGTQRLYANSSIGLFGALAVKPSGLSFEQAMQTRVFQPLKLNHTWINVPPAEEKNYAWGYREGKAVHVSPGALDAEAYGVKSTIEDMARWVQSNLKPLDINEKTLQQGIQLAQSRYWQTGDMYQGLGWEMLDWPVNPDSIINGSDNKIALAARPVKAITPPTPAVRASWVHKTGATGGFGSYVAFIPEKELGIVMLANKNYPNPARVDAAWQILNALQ
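AmpC (5.3 nM in the dispensed reagent) in 20 mM phosphate pH 7.0 with 0.01% (detergent screen) or 0.0001% Triton X-100 was preincubated with compounds for 15 min at room temperature. Nitrocefin was then added from an 800 uM solution, and hydrolysis was followed at 480 nm.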
HCV inh: HCV inhibition; 340,000 compounds, 3.4% hits; Huh7.5.1 HCVcc-Cre infection, luciferase reporter, 44 h; Potency, µM (highest dose often 41.8 µM), without a hit: top-dose activity change, negative = inhibition, usual class: inhibitors; AID 651820
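Reporter virus HCVcc-Cre (~0.5 moi) infects cells exposed to compound; seeding density 1,000 cells/well with 4 h settling beforehand. Luminescence, 15 sec read, taken 44 h post-infection following a 15 min RT substrate incubation.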
AmpC inh detg: AmpC beta-lactamase inhibition with detergent present; P00811; AmpC hydrolysis of nitrocefin, absorbance 480 nm, 0.01% Triton; Potency, µM (series often up to 114 µM), without a hit: at the top dose activity change, negative = inhibition, usual class: inhibitors; 370,000 compounds, 0.041% hits;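 also: 0% = no-compound wells and -100% = no-enzyme wells; nearly all actives have a fitted effect of over 25% in size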
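20 mM phosphate pH 7.0 + 0.01% (detergent screen) or 0.0001% Triton X-100; 5.3 nM AmpC reagent; cpd preinc 15 min RT; nitrocefin (800 uM stock) to start; A480 q20 s × 4 min; Activity was normalised to no-enzyme and no-compound control wells.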
Numbers without * were called inactive; ? = inconclusive; nt = not tested or not shown; [ ] = another dose, or the depositor's remark. Rows were chosen to be rich in hits. Some 11% of all compounds tested hit in one or more screens of this group. Calls follow the shape of the dose curve; as a rule, active = well fitted curve in the direction sought with a large enough effect; inconclusive = small, poorly fitted or top-dose-only effect, or another doubt; inactive = no such curve, though single readings can be large; an effect the other way counts as inactive or inconclusive. Unless noted, % is scaled to controls: 0 for no effect and ±100 for the full control effect; potency is read from the fitted curve at half-maximal effect.

SMILES | Pf growth 96h | Pf growth 48h | AMA1 RON2 block | AmpC no deterg | HCV inh | AmpC inh detg
COc1ccc(-c2nc(C#N)c(NCc3ccc(F)cc3)o2)cc1OC | nt | ? | -3.1% | 0.5% | 3.55µM* | ?
Cc1ccc(N(C)S(=O)(=O)c2ccc3c(c2)NC(=O)C(C)S3)cc1 (stereo not drawn) | ? | 3.29µM* | 1.3% | -18.2% | ? | -4.8%
C=CC(=O)N1C/C(=C/c2ccc(Cl)cc2)C(=O)/C(=C\c2ccc(Cl)cc2)C1 | nt | nt | ? | nt | 4.47µM* | nt
N#Cc1c(Nc2ccccc2)c(/C=N/N=C/c2ccccc2)c[nH]c1=O | ? | -17.4% | -2.2% | -36.1% | ? | -7.0%
Cc1cc(=O)n2c(C(=O)Nc3ccc(C)c(Cl)c3)c(C(=O)Nc3ccccc3)sc2n1 | nt | nt | nt | nt | nt | 5.1%
Cc1ccc(N=c2oc3cc(O)ccc3cc2C(N)=O)cc1 | 25.3% | -1.1% | 6.5% | 74.5% | 11.2µM* | 1.5%
Oc1ccc(-c2csc(Nc3ccccn3)n2)cc1O | -28.3% | 61.0% | 2.3% | 1.58µM* | 4.7% | -7.9%
Cc1cc(-n2ccnc(NCCc3ccc(S(N)(=O)=O)cc3)c2=O)ccc1Br | nt | nt | nt | nt | nt | -3.5%
CCCn1c(-c2cccc(F)c2)nc2c1c(=O)[nH]c(=O)n2Cc1ccccc1 | -29.2% | -4.0% | 2.2% | -15.5% | 4.2% | ?
CCCOc1ccccc1N/C(=N/c1nc(C)cc(C)n1)NC(=O)Nc1ccc(Cl)cc1 | 28.0% | 13.1µM* | -1.1% | -25.2% | ? | -10.4%
COc1cc(C2c3cc4c(cc3C3OC(=O)C2C3CO)OCO4)cc(OC)c1OC (stereo not drawn) | nt | nt | -16.2% | nt | nt | nt
O=C(CNC(=O)c1ccco1)NCC(=O)OCc1ccc(F)cc1 | 3.29µM* | 5.0% | -11.9% | -6.2% | 7.9% | -5.3%
C=CCN=c1scc(C)n1/N=C/c1ccc(O)c(O)c1 | 1.6% | ? | -4.0% | -28.9%[11.4 µM] | 11.2µM* | -13.0%
OCCNc1nc2ccccc2n1CCN1CCCCC1 | -18.7% | -5.6% | -6.5% | -12.8% | 12.7% | -11.8%
O=C(CN1CCN(C(=O)c2cccc(S(=O)(=O)N3CCCC3)c2)CC1)Nc1ccccc1Cl | ? | 10.4µM* | -4.7% | 155.6% | -0.3% | -0.5%
Cc1cc(O)c(C(=O)/C=C/c2ccc(C(C)C)cc2)c(=O)o1 | -10.5% | 16.6% | 77.9% | 12.6µM* | -5.0% | -5.4%
COc1cc(CNc2cccc3[nH]c(C(F)(F)F)nc23)cc(OC)c1 | 23.7% | 2.08µM* | 42.7% | -10.2% | 11.2µM* | -0.3%
COc1cc(NS(=O)(=O)c2ccc(NC(=O)COc3ccc(C)cc3)cc2)nc(OC)n1 | 15.1% | ? | -6.9% | -43.6% | 6.9% | ?
CC(=O)c1cccc(NC(=O)N2CCCC2C(=O)NCc2ccc(C)cc2)c1 (stereo not drawn) | -6.4% | 6.4% | 12.4% | -17.0% | -17.4% | -2.9%
CCCCC(=O)N/N=C/c1ccc(-c2ccc([N+](=O)[O-])cc2)o1 | 9.28µM* | -23.9% | -22.0% | -14.8% | ? | 2.7%
O=C(CN1C2=NCCCN2c2ccccc21)c1ccc(Cl)cc1Cl | -8.7% | 0.37µM* | 4.7% | 25.0% | ? | -1.6%
C#Cc1ccc([C@H]2C=C(C(=O)Nc3ccccc3)O[C@@H](OCc3ccc(CO)cc3)C2)cc1 | 7.38µM* | 7.38µM* | -0.7% | -8.2% | -9.4% | 5.2%
FC(F)(F)c1cccc(Cc2noc(CN3CCCCC3c3ccccn3)n2)c1 (stereo not drawn) | ? | ? | 35.6% | 137.2% | -7.1% | -9.3%
CCN(CC)CCn1c(NCc2nc3ccccc3n2Cc2ccccc2)nc2ccccc21 | 3.7µM* | nt | 26.9% | 90.2% | ? | ?
Cc1c(CNC2CCC(C)CC2)c(C(=O)O)c(C)n1Cc1ccc(Cl)cc1 (stereo not drawn) | nt | nt | nt | nt | nt | 19.8%
SMILES | Pf growth 96h | Pf growth 48h | AMA1 RON2 block | AmpC no deterg | HCV inh | AmpC inh detg
CCCc1cnc2c(c1SCc1cccc(F)c1)c(=O)n(C)c(=O)n2C | nt | nt | nt | nt | nt | -1.3%
Nc1c(S(=O)(=O)c2cccs2)c2nc3ccccc3nc2n1/N=C/c1cccc(O)c1 | nt | ? | -3.0% | -26.7% | 7.94µM* | -13.5%
Cc1cccc(C)c1NC(=O)CN1CCN(C(=O)CN2C(=O)NC3(CCCCC3C)C2=O)CC1 (stereo not drawn) | 12.9% | 14.1% | 0.0% | 28.3% | -29.8% | -12.0%
CC(NCC(=O)Nc1ccccc1C(=O)NC1CC1)c1ccco1 (stereo not drawn) | 6.6% | 1.65µM* | 69.6% | -6.2% | 7.8% | -11.0%
CC1=C(C(=O)OC2CCCCCC2)C(c2c(F)cccc2Cl)CC(=O)N1 (stereo not drawn) | nt | nt | nt | nt | nt | 1.3%
COc1ccccc1N1CCN(C(=O)c2ccc3[nH]c(C)c(C)c3c2)CC1 | 0.3% | ? | -16.8% | 59.5% | -26.1% | -0.5%
C/C(=N\NC(=S)NC1CCCCC1)c1c(F)cccc1F | 10.4µM* | -15.5% | 51.9% | -15.8% | ? | 2.2%
CCN(c1ccccc1)S(=O)(=O)c1ccc(C(=O)Nc2nnc(C3CC3)o2)cc1 | ? | 9.28µM* | 74.3% | -43.9% | ? | -15.4%
CC(=O)Nc1sc(C)c(C)c1CN1CCN(Cc2ccccc2)CC1 | 4.15µM* | ? | -13.6% | -1.3%[2.29 µM] | 12.4% | -5.9%
COc1ccc(Cn2c(-c3ccccc3C)nc3c(c(=O)c4ccccc4n3C)c2=O)cc1 | nt | nt | -0.5% | nt | 7.6% | nt
CCOc1ccc(CNC(=O)c2ccc(CSc3nc4ccncc4n3Cc3ccc(F)cc3)cc2)cc1 | nt | nt | nt | nt | nt | 22.8%
Cc1ccc(NC(=O)c2ccccc2NS(=O)(=O)c2ccc(Cl)s2)cc1 | ? | -8.3% | -16.2% | -35.1% | 11.2µM* | ?
CC(=O)c1cc2ccc(O)cc2oc1=O | 40.9% | 5.2% | 9.7% | -7.3% | 16.3% | 0.6%
CN(C1CCCCC1)S(=O)(=O)c1ccc2c(c1)c(=O)c(C(=O)N1CCN(c3ccccc3F)CC1)cn2C | nt | nt | nt | nt | nt | -4.4%
CCN(CC)CC(=O)c1c[nH]c2ccccc12 | 2.94µM* | -9.7% | 1.7% | -13.5% | 12.4% | -9.8%
COc1ccc(-n2cc(C(=O)c3cc(Cl)ccc3O)cc(C#N)c2=O)cc1 | 7.38µM* | ? | -6.6% | -54.3% | -14.8% | 2.9%
Cn1c(=O)c2c(O)cc(=O)n(-c3ccccc3)c2n(C)c1=O | -5.5% | 22.4% | 14.1% | 0.6% | 10.2% | ?

Screening data as filed in PubChem.
